esBAF inh – Bmi1 luciferase reporter increase in mESCs, primary screen, esBAF inhibitor project, mouse ES cells, Bmi1 luciferase knock-in, single point; 24 h; 100% = twice the neutral-well signal; reporter increase, % at 12.5 µM; 350,000 tested, 2% active; in the data active = activation above about 40%; inconclusive = no clear call, values can overlap the other calls;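 also: a rise in the Bmi1 reporter signal indicates esBAF inhibition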
MITF TRPM1 HTS – activators of MITF-driven TRPM1 promoter reporter, primary screen, cell-based, SK-MEL-5, luciferase, single point; SK-MEL-5 TRPM1-promoter luciferase, 24 h; % of positive control, neutral wells = 0; activation, % at 12.5 µM; 300,000 tested, 0.75% active; AID 588334, 2011;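 active = mean activation of at least 80% with every replicate also reaching 80%; inconclusive = mean reaches 80% but some replicate falls short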
C2C12 statin – suppressors of statin myotoxicity in C2C12 myotubes, primary screen, cell-based, single point, plate reader | rescue of ATP level, % at 7.49 µM | 330,000 tested, 0.78% active | AID 602340, 2012 | C2C12 myotubes + simvastatin, ATP luminescence, 48 h; scaled: DMSO 0, geranylgeraniol control 100;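 active = mean ATP rescue above about 67%, or every replicate alone reaching that limit, limit read from the data, passing the limit was not always enough; inconclusive = no clear call, values can overlap the other calls; inactive = mean under the limit and some replicate under it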;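 also: myotubes were challenged with 10 µM simvastatin during compound exposure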
Rtt109 HAT inh – inhibitors of C. albicans Rtt109/Vps75 HAT, primary screen, biochemical, ThioGlo CoA-SH fluorescence, plate reader. Histone acetyltransferase RTT109 (Candida albicans (strain SC5314 / ATCC MYA-2876)), …. purified Rtt109/Vps75, 4 h. inhibition, % at 34.9 µM. 330,000 tested, 0.16% active. AID 540336, 2011;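 active = inhibition of at least 50% in every replicate; inconclusive = best replicate reaches 50% inhibition but some replicates fall short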
Target sequence (Q5AAJ8 whole entry, looked up): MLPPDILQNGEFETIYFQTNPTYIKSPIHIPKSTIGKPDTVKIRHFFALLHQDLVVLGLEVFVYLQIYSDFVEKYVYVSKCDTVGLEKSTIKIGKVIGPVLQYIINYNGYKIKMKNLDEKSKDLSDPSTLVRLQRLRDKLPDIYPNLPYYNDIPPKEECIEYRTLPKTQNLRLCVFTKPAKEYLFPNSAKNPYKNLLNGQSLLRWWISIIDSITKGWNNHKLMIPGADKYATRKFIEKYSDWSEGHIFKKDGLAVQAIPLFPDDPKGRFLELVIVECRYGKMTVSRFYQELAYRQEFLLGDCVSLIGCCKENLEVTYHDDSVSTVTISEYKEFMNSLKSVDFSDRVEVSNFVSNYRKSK
Wnt bcat act – Wnt/beta-catenin pathway activators, primary screen, cell-based, plate reader, single point. Wnt/beta-catenin reporter cell assay, activator. activation, % at 9.35 µM. 300,000 tested, 1.2% active. AID 743398, 2014; in the data active = activation above about 30%, passing the limit was not always enough; inconclusive = no clear call, values can overlap the other calls
Ring1 derepress – Ring1 mRNA increase in mouse ESCs, confirmation, esBAF inhibitor project, cell-based, mouse ESC, RT-qPCR, cherry-pick; shares compounds with esBAF inh; mouse ESC E14, Ring1 mRNA RT-qPCR fold change; fold change at 33 µM; 550 tested, under 10 active;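 active = Ring1 gene expression raised more than 2-fold over untreated cells in both replicates at either tested dose; inconclusive = only one replicate above 2-fold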;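 also: Ring1 transcript normalised to actin housekeeping signal by TaqMan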
esBAF Fgf4 qPCR – Fgf4 mRNA decrease in mouse ESCs, confirmation, esBAF inhibitor project, cell-based, mouse ESC, RT-qPCR, cherry-pick; 550 tested, 4% active; Fgf4 expression fold change at 33 µM; mouse ESC E14, Fgf4 mRNA qPCR fold change; active compounds read low; shares compounds with esBAF inh;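 active = Fgf4 expression under 0.8 fold of control in both repeat measurements at one or both tested doses; inconclusive = under 0.8 fold in just a single repeat measurement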;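 also: Fgf4 transcript normalised to actin in duplex TaqMan qPCR; cells exposed to compound for 24 h before lysis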
esBAF Bmi1 qPCR – esBAF inhibition via Bmi1 de-repression, confirmation, cell-based, RT-qPCR, mouse ESC, single point, cherry-pick | shares compounds with esBAF inh | mouse ESE14 ES cells, Bmi1 mRNA qPCR fold; active compounds read high | fold change at 33 µM | 550 tested, under 10 active | AID 743180, 2013;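 active = Bmi1 expression fold change above 6 at either tested concentration, seen in replicate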;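 also: higher fold means more Bmi1 de-repression and stronger esBAF inhibition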
A549 tox SP – A549 cell cytotoxicity, cytotoxicity control, plate reader, single point, cherry-pick; shares compounds with esBAF inh; cell viability change % (negative = cytotoxic), % at 25 µM, hits read low; 550 tested, under 10 active; call rule not given here
HepG2 tox SP – HepG2 cell cytotoxicity, cytotoxicity control, plate reader, single point, cherry-pick; AID 743189, 2013; shares compounds with esBAF inh; 550 tested, 4% active; activity change, negative = inhibition, % at 25 µM; active compounds read low; in the data active = activity change below about -50%
HEK293 tox SP – HEK293 cell cytotoxicity, cytotoxicity control, plate reader, single point, cherry-pick; shares compounds with esBAF inh; 550 tested, 3% active; activity change, negative = inhibition, % at 25 µM, hits read low; in the data active = activity change below about -38%, passing the limit was not always enough
A number is an active result; i = inactive; ? = inconclusive; nt = no result given. An excerpt weighted towards active compounds, which were near 3.1% of everything screened.

SMILES	esBAF inh	MITF TRPM1 HTS	C2C12 statin	Rtt109 HAT inh	Wnt bcat act	Ring1 derepress	esBAF Fgf4 qPCR	esBAF Bmi1 qPCR	A549 tox SP	HepG2 tox SP	HEK293 tox SP
COc1ccc(-n2nc(C(=O)NCC(=O)N3CCN(c4ccccc4)CC3)c3ccccc3c2=O)c(OC)c1	i	97.5	i	i	i	i	i	i	i	i	i
c1ccc2cc(C3CCCCC3)ncc2c1	76.3	99.0	i	i	i	i	?	i	i	i	i
COCC#Cc1ccc2c(c1)O[C@H](CN(C)Cc1ccccn1)[C@@H](C)CN([C@H](C)CO)S2(=O)=O	i	nt	i	nt	nt	nt	nt	nt	nt	nt	nt
COc1cc(NC(=O)c2ccc(F)cc2)ccc1NC(=O)c1cc2ccccc2o1	i	nt	i	i	i	nt	nt	nt	nt	nt	nt
COc1cccc(C(=O)NNC(=O)c2cccc3ccccc23)c1	i	i	i	i	i	nt	nt	nt	nt	nt	nt
C[C@@H]1CN([C@H](C)CO)S(=O)(=O)c2ccc(-c3cccnc3)cc2O[C@@H]1CN(C)C(=O)NC1CCCCC1	i	nt	i	nt	nt	nt	nt	nt	nt	nt	nt
C[C@@H]1CCCCO[C@@H](CN(C)C(=O)Nc2ccc3c(c2)OCO3)[C@@H](C)CN([C@@H](C)CO)C(=O)c2cc(NC(=O)Nc3ccccc3)ccc2O1	i	nt	nt	nt	nt	nt	nt	nt	nt	nt	nt
Cc1ccc(-c2cnc3c(c2)C(=O)N([C@@H](C)CO)C[C@@H](C)[C@@H](CN(C)S(C)(=O)=O)O3)cc1	i	nt	i	nt	nt	nt	nt	nt	nt	nt	nt
C[C@@H]1CN([C@H](C)CO)C(=O)Cc2cc(NC(=O)Cc3cn(C)c4ccccc34)ccc2O[C@H]1CN(C)C(=O)Nc1ccc2c(c1)OCO2	i	nt	i	nt	nt	nt	nt	nt	nt	nt	nt
CC(C)NC(=O)N(C)C[C@@H]1Oc2ccc(NC(=O)Cc3cn(C)c4ccccc34)cc2CC(=O)N([C@@H](C)CO)C[C@H]1C	i	nt	i	nt	nt	nt	nt	nt	nt	nt	nt
C[C@@H]1CN([C@H](C)CO)C(=O)Cc2cc(NC(=O)Nc3ccc4c(c3)OCO4)ccc2O[C@@H]1CN(C)Cc1ccc(Oc2ccccc2)cc1	i	nt	i	nt	nt	nt	nt	nt	nt	nt	nt
C(=NN=Cc1c[nH]c2ccccc12)c1c[nH]c2ccccc12	74.1	nt	i	nt	46.0	i	i	i	i	i	i
CCCNC(=O)Nc1ccc2c(c1)C(=O)N(C)[C@@H]1CC[C@H](CC(=O)O)O[C@@H]1CO2	i	nt	i	nt	nt	nt	nt	nt	nt	nt	nt
COc1cc(Cl)ccc1OCc1cc(C(=O)N2CCN(C)C(=O)[C@@H]2C)no1	95.8	nt	i	nt	43.5	i	0.498	i	i	i	i
O=c1oc(-c2ccccc2)cc2ccccc12	77.0	nt	i	nt	i	i	i	i	i	i	i
COc1cccc(NC(=O)CN(C)C(=O)CNC(=O)c2sc3ccccc3c2Cl)c1	66.5	i	i	i	i	i	i	i	i	i	i
CCOC(=O)CSc1nnc(-c2ccccc2)c(-c2ccccc2)n1	i	i	i	i	i	nt	nt	nt	nt	nt	nt
O=C1c2ccccc2C2N1CCCN2C(=O)c1sc2ccccc2c1Cl (stereo not given)	64.4	nt	i	nt	i	i	i	i	i	i	i
COc1ccc(OCc2cnc(Cl)s2)cc1	i	i	nt	i	i	nt	nt	nt	nt	nt	nt
COc1ccc(S(=O)(=O)Nc2ccc3c(c2)CC(=O)N([C@H](C)CO)C[C@H](C)[C@@H](CN(C)S(=O)(=O)c2ccc(F)cc2)O3)cc1	i	nt	i	nt	nt	nt	nt	nt	nt	nt	nt
CCCOc1ccc(NC(=O)C2CC(=O)N/C(=N/N=C(C)/C=C/c3ccc(N(C)C)cc3)S2)cc1 (stereo not given)	59.3	i	i	i	nt	i	i	i	i	i	i
Cc1ccc(C)c(OCc2nc3ccccc3[nH]2)c1	66.3	i	i	i	45.7	i	i	i	i	i	i
Oc1ccccc1/C=N/N1CCN(c2ccccn2)CC1	78.4	i	i	i	37.8	i	i	i	i	i	i
Fc1cccc(-c2ncc(-c3ccccc3)o2)c1	73.2	i	i	i	41.6	i	i	i	i	i	i
O=C(O)C=C1CCN(c2ncc(C(F)(F)F)cc2Cl)CC1	63.0	nt	i	i	i	i	i	i	i	i	i
SMILES	esBAF inh	MITF TRPM1 HTS	C2C12 statin	Rtt109 HAT inh	Wnt bcat act	Ring1 derepress	esBAF Fgf4 qPCR	esBAF Bmi1 qPCR	A549 tox SP	HepG2 tox SP	HEK293 tox SP
C[C@H]1CN([C@@H](C)CO)C(=O)Cc2cc(NS(=O)(=O)c3ccc(F)cc3)ccc2O[C@@H]1CN(C)C(=O)Nc1cccc2ccccc12	i	nt	i	nt	nt	nt	nt	nt	nt	nt	nt
CC(=O)N1CCN(C(=O)c2ccc3oc(CCCc4ccccc4)nc3c2)CC1	i	i	i	i	i	nt	nt	nt	nt	nt	nt
O=C(Cc1c(O)c2ccccc2oc1=O)c1ccc(F)cc1	69.4	nt	i	i	i	i	i	i	i	i	i
COc1cc(OC)c2c(-c3ccccc3)cc(C3CCCCC3)nc2c1	i	i	i	i	i	nt	nt	nt	nt	nt	nt
O=C(Nc1ccc(C(F)(F)F)cc1)N[C@H]1CC[C@H](CC(=O)N2CCCCC2)O[C@H]1CO	i	nt	i	nt	nt	nt	nt	nt	nt	nt	nt
Nc1ccc2c(c1)Cc1cc(N)c(Cl)cc1-2	88.3	i	i	i	i	i	i	i	i	i	i
COc1ccc(C(=O)c2coc3ccc(O)cc23)cc1	i	i	i	i	i	nt	nt	nt	nt	nt	nt
CCNC(=O)C[C@@H]1CC[C@H]2[C@@H](COC[C@H](O)CN2C(=O)CC)O1	i	nt	i	nt	nt	nt	nt	nt	nt	nt	nt
COc1ccc(S(=O)(=O)Nc2cc(C(=O)NC3CCCCCC3)ccc2N2CCOCC2)cc1	i	i	i	i	nt	i	i	i	i	i	i
O=C(N/N=C/C=C/c1ccccc1[N+](=O)[O-])c1cccs1	i	i	i	i	nt	nt	nt	nt	nt	nt	nt
CC(C)NC(=O)NCC[C@H]1CC[C@@H](NC(=O)Nc2ccccc2)[C@@H](CO)O1	i	nt	i	nt	nt	nt	nt	nt	nt	nt	nt
CCCCCC1CC(CC(=O)Nc2ccc([N+](=O)[O-])cc2)C(=O)O1 (stereo not given)	nt	i	nt	i	i	nt	nt	nt	nt	nt	nt
CN(CCc1ccccn1)C(=O)CCc1nnc(CCCc2ccccc2)o1	109.9	i	i	i	i	i	i	i	i	i	i
c1ccc(CCNc2ccc3c(c2)Cc2ccccc2-3)nc1	82.2	i	i	i	i	i	?	i	i	i	i
Cc1ccc(OCc2cnc(Cl)s2)c(C)c1	83.9	i	i	i	i	i	i	i	i	i	i

Source: PubChem BioAssay
